The source of these data is PubChem BioAssay (NCI).

About 83,000 compounds went through this panel and 20% of them were active in at least one assay; those are over-represented in the sample as a whole.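 Percent growth is the endpoint: 0 to 100 indicates growth inhibition (40 means 60% inhibition), 0 means no net growth, and negative values indicate cell death.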 A number with no mark means an inactive call. Calls of active or inactive are those of the source. Rule for the calls: active = growth percent below 10; inactive = the rest.

Assay in all cases: NCI-60 one-dose screen, 48 h (100 = growth as untreated, 0 = no growth, -100 = all killed)
Conditions in all cases: 10 µM unless noted

Experiment [1] has as its system SK-MEL-2 melanoma.
The subject of experiment [2] is EKVX NSCLC.
Experiment [3] concerns SN12C renal.
Experiment [4] concerns UO-31 renal.
Experiment [5] concerns TK-10 renal.
Experiment [6] has as its system ACHN renal.
Experiment [7] deals with CAKI-1 renal.
In experiment [8] the test system is A498 renal.
In experiment [9] the test system is CCRF-CEM leukemia.
In experiment [10] the test system is MOLT-4 leukemia.

With `CC(C)C[C@H](NC(=O)CNC(=O)C[C@H]1O[C@@H]2OC3(C)CC[C@H]4[C@H](C)CC[C@@H]([C@H]1C)[C@@]24O3)B(O)O`, the growth was -61.9% (active) in [1]; 27.3% in [2]; -39.2% (active) in experiment [3]; 10.5% in experiment [4]; 12.1% in [5]; 6.33% (active) in [6]. The growth was 15.8% in experiment [7], 21.1% in [8], -12.4% (active) in experiment [9] and 7.31% (active) in [10].
Regarding `O=C(N/N=C/c1ccoc1)c1[nH]c2ccc(Br)cc2c1-c1ccccc1`, the growth is -84.5% (active) in [1]; -97.6% (active) in [2]; -95.8% (active) in [3]; -82.5% (active) in experiment [4]; -82.5% (active) in [5]; -100% (active) in [6]. Moreover, the growth in [7] was -99.6% (active); in experiment [8], -82.9% (active); in experiment [9] it was -12.1% (active); in experiment [10], -5.76% (active).
For the compound `COc1cc(/C=C/C(=O)c2cnn(-c3cc(=O)[nH]c4ccc(Br)cc34)c2C)cc(OC)c1OC`, the growth in experiment [1] was -59.6% (active); in experiment [2], -57.8% (active); in experiment [3], -7.58% (active); in experiment [4], -80.7% (active); in experiment [5], 1.77% (active); in [6], -34.9% (active). In addition, the growth in [7] is -4.42% (active); in experiment [8] it was 6.24% (active); in experiment [9], -19.6% (active); in experiment [10], -12.3% (active).
For `CS(=O)(=O)Nc1cncc(-c2ccc3ncnc(NCc4ccccc4)c3c2)c1`, the growth in experiment [1] was -8.92% (active); in experiment [2], 55.2%; in experiment [3], 34.8%; in experiment [4] it was 52.7%; in [5] it was 63%; in experiment [6], 77.5%. Further, the growth in experiment [7] was 60.7%; in experiment [8], 63.8%; in experiment [9] it was 17%; in experiment [10], -26% (active).
In the case of `CCC(=O)c1cc(C(=O)OC)c2ccc3c4ccccc4ccc3n12`, the growth in experiment [1] is 105%; in experiment [2], 83.6%; in experiment [3] it was 57.9%; in [4], 52.9%; in experiment [5] it was 63.9%; in experiment [6], 0.659% (active). Further, the growth is 42.7% in experiment [7], 136% in [8], 97.8% in experiment [9] and 94.8% in experiment [10].
In the case of `CC(C)CN1C(=O)/C(=C\C(=O)c2cc3ccccc3oc2=O)c2ccccc21`, the growth in [1] was 101%; in experiment [2], 94.7%; in [3], 89.9%; in experiment [4], 52.1%; in [5], 98.2%; in experiment [6], 30.6%. Moreover, the growth is 81.2% in experiment [7], 149% in experiment [8], 37.2% in experiment [9] and 40% in experiment [10].
As for `COc1cc2cc(C(=O)N3C[C@@H](CCl)c4c3cc(OC(=O)N(C)CCSSCCN3CCOCC3)c3ccccc43)[nH]c2c(OC)c1OC`, the growth in [1] is -86.8% (active); in experiment [2], -40.1% (active); in [3] it was -48.4% (active); in experiment [4], -28.2% (active); in experiment [5], -40% (active); in experiment [6] it was -18.9% (active). The growth in [7] was -45.3% (active); in experiment [8], -15.9% (active); in [9], -15.9% (active); in experiment [10] it was -18.2% (active).
Regarding `Oc1ccc(Cl)c(Nc2ncnc3c2cnn3CC(Cl)c2ccc(Br)cc2)c1` (stereo not given), the growth in experiment [1] was 84.8%; in experiment [2], 55.4%; in [3] it was 43.9%; in [4], 21.3%; in [5], 47.1%; in experiment [6] it was 8.02% (active). Also, the growth is 18.3% in [7], 98.9% in experiment [8], 59.8% in experiment [9] and 34.7% in experiment [10].
With `COc1cc(C2CC(c3ccc(S(=O)(=O)NCCNc4nc(N(C)C)nc(N5CCOCC5)n4)cc3)=Nc3c(N)nc(N)nc3N2)cc(OC)c1OC` (stereo not given), the growth was 108% in [1]; 75.4% in experiment [2]; 86.5% in [3]; 80.5% in experiment [4]; 107% in experiment [5]; 94.6% in experiment [6]. Moreover, the growth in [7] is 88.4%; in [8], 79%; in experiment [9], 99.3%; in experiment [10] it was 89.3%.
`COc1ccc2ccccc2c1/C=C1\SC(=Nc2ccc(O)cc2)NC1=O`: the growth in [1] is 27.1%; in experiment [2] it was 15.8%; in experiment [3], 6.03% (active); in experiment [4], 17.7%; in experiment [5] it was 36.9%; in [6], 17%. Moreover, the growth in [7] was 9.94% (active); in experiment [8], 93.5%; in experiment [9] it was 2.89% (active); in experiment [10], 9.45% (active).
For the compound `CN(CCSSCCN1CCOCC1)C(=O)Oc1cc2c(c3ccccc13)[C@H](CCl)CN2C(=O)c1cc2cc(OCCCN3CCC3)ccc2[nH]1`, the growth in experiment [1] was -84.3% (active); in experiment [2] it was -61.3% (active); in experiment [3], -9.12% (active); in experiment [4], -16.7% (active); in experiment [5] it was -10.3% (active); in experiment [6], -66.8% (active). Moreover, the growth in experiment [7] is -48.1% (active); in [8], -14.5% (active); in [9] it was -41.3% (active); in [10] it was -39.8% (active).
In the case of `COc1ccc2oc(=O)c(-c3csc(N/N=C(\C)c4cc(OC)c(OC)c(OC)c4)n3)cc2c1`, the growth in experiment [1] is 99.7%; in experiment [2], 94.7%; in [3] it was 80.5%; in experiment [4], 90.8%; in experiment [5] it was 94.2%; in [6] it was 78.7%. Further, the growth is 97.8% in experiment [7], 145% in [8], 81.3% in [9] and 81% in experiment [10].
On to `CC1=C(C(=O)Nc2ccccc2)C(c2cccc3ccccc23)n2c(nc3ccccc32)N1` (stereo not given), for which the growth in experiment [1] was 99.7%; in experiment [2], 67.4%; in experiment [3], 18.5%; in experiment [4], 59%; in experiment [5] it was 81%; in experiment [6], 27.6%. The growth was 5.8% (active) in experiment [7], 102% in experiment [8], 65.4% in [9] and 67.5% in [10].
